Experiment [1] deals with T1, cGMP-dependent protein kinase 1 (Homo sapiens) (UniProt Q13976).
T1 sequence (whole entry): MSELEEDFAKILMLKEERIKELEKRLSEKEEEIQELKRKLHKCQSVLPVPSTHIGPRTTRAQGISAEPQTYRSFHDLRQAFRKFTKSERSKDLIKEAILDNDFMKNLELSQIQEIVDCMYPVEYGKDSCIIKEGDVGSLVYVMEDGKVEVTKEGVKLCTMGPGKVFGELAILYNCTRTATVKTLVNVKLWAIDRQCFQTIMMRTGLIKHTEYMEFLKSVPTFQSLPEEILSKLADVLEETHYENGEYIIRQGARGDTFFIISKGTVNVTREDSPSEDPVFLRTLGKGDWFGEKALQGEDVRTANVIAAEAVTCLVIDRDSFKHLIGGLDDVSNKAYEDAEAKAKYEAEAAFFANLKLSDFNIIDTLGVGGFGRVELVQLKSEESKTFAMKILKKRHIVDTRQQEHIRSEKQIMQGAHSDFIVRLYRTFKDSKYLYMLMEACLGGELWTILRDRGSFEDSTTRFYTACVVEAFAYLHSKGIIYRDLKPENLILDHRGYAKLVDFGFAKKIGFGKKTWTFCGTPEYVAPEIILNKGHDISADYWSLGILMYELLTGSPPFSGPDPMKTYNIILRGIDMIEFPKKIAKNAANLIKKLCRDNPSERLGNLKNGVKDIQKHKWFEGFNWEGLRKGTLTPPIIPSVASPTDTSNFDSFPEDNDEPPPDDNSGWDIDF
The following applies: at 1 µM.

The target in experiment [2] is T1, cGMP-dependent protein kinase 1 (Homo sapiens). The conditions noted are these: at 10 µM.
The target is the same in experiment [3]. The following applies: at 1 µM. This is another data set of the same source.
The target is the same in experiment [4]. The following applies: at 10 µM. This is another data set of the same source.
The target of experiment [5] is T2, MAP kinase-activated protein kinase 5 (Homo sapiens) (UniProt Q8IW41).
T2 sequence (whole entry): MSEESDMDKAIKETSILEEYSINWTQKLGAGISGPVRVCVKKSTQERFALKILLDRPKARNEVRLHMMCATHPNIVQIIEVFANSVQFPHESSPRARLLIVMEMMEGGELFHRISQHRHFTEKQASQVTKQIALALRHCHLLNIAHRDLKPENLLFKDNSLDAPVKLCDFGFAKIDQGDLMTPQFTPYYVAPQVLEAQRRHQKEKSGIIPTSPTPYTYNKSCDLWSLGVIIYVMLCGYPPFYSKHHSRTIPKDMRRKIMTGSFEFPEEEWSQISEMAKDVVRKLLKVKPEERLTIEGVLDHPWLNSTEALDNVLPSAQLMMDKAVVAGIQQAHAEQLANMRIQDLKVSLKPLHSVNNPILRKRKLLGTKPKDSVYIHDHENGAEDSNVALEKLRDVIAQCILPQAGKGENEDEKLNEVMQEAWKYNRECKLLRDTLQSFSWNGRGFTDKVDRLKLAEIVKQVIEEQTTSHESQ
The conditions noted are these: at 1 µM.

For experiment [6], the target named is T2, MAP kinase-activated protein kinase 5 (Homo sapiens). The conditions noted are these: at 10 µM.
Experiment [7] concerns the target Serine/threonine-protein kinase N2 (Homo sapiens) (UniProt Q16513). The following applies: at 1 µM.
Experiment [8] has the same target. The conditions noted are these: at 10 µM.
Experiment [9] has as its target Tyrosine-protein kinase FRK (Homo sapiens) (UniProt P42685). The following applies: at 1 µM.
For experiment [10] the target is unchanged. The following applies: at 10 µM.
In experiment [11] the target is T3, Phosphorylase b kinase gamma catalytic chain, liver/testis isoform (Homo sapiens) (UniProt P15735).
T3 sequence (whole entry): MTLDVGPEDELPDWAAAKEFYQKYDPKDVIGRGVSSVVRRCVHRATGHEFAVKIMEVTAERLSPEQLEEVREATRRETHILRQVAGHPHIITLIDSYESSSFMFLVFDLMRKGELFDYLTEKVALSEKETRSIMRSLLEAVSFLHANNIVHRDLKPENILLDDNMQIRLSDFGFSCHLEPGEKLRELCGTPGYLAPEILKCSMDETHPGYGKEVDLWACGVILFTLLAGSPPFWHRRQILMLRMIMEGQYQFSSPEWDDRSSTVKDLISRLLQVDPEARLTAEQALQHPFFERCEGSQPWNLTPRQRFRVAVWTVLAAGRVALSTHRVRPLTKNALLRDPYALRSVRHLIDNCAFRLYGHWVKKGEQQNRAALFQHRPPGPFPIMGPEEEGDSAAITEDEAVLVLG
The following applies: at 1 µM.

Experiment [12] deals with T3, Phosphorylase b kinase gamma catalytic chain, liver/testis isoform (Homo sapiens). The following applies: at 10 µM.
Experiment [13] concerns the target Serine/threonine-protein kinase pim-1 (Homo sapiens) (UniProt P11309). The conditions noted are these: at 1 µM.
For experiment [14] the target is unchanged. The following applies: at 10 µM.
Experiment [15] concerns the target Serine/threonine-protein kinase pim-2 (Homo sapiens) (UniProt Q9P1W9). The following applies: at 1 µM.
For experiment [16] the target is unchanged. The conditions noted are these: at 10 µM.
The target of experiment [17] is Serine/threonine-protein kinase pim-3 (Homo sapiens) (UniProt Q86V86). The conditions noted are these: at 1 µM.
Experiment [18] shares this target. The following applies: at 10 µM.
The target in experiment [19] is Serine/threonine-protein kinase PLK1 (Homo sapiens) (UniProt P53350). The following applies: at 1 µM.
Experiment [20] shares this target. The following applies: at 10 µM.

Chain of Tyrosine-protein kinase FRK (Homo sapiens) (P42685 whole entry): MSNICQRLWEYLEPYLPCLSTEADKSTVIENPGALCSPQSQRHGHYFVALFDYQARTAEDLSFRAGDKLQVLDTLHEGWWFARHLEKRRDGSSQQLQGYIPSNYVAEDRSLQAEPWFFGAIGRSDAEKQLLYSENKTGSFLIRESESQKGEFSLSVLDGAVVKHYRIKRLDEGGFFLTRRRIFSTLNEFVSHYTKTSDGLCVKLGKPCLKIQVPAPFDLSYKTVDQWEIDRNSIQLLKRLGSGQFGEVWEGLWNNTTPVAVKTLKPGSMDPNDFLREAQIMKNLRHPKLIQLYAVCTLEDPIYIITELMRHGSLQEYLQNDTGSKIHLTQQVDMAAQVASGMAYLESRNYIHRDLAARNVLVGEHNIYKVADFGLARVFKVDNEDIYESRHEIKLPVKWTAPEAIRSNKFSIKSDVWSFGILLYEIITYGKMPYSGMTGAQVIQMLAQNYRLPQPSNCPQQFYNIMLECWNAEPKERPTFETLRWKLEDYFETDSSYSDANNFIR
Chain of Serine/threonine-protein kinase pim-2 (Homo sapiens) (Q9P1W9 whole entry, looked up): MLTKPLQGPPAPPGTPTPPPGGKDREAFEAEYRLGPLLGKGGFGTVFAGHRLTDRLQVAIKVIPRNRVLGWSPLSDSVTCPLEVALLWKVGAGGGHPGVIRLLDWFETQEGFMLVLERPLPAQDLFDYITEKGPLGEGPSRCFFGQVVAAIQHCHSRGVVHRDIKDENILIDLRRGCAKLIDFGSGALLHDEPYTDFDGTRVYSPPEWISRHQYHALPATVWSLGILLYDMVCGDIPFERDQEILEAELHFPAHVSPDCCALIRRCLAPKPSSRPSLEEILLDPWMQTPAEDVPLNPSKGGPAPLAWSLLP
Chain of Serine/threonine-protein kinase PLK1 (Homo sapiens) (P53350 whole entry): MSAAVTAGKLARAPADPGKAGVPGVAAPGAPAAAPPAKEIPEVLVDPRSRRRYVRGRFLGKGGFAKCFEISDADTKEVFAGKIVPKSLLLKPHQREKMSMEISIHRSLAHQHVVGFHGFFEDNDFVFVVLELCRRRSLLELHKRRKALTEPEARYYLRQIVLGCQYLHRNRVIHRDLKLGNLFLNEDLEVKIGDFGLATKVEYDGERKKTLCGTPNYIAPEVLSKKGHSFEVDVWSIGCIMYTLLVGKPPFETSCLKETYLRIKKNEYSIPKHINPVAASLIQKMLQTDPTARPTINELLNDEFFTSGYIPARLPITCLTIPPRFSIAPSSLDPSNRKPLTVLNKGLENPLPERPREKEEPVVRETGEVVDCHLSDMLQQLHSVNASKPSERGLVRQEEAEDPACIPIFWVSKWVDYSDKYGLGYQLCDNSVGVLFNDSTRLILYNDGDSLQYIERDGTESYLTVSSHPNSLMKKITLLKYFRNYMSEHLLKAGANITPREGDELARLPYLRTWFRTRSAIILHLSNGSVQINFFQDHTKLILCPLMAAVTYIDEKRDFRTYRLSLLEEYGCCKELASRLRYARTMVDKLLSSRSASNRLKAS
Chain of Serine/threonine-protein kinase pim-1 (Homo sapiens) (P11309 whole entry, looked up): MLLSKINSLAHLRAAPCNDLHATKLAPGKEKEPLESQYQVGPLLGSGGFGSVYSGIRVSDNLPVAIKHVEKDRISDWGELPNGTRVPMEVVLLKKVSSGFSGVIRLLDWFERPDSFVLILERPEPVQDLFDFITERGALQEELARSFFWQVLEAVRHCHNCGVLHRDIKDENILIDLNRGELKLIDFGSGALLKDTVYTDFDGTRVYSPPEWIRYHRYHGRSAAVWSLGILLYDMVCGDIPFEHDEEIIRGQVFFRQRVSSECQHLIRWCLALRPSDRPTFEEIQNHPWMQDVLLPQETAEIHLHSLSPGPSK
Chain of Serine/threonine-protein kinase N2 (Homo sapiens) (Q16513 whole entry, looked up): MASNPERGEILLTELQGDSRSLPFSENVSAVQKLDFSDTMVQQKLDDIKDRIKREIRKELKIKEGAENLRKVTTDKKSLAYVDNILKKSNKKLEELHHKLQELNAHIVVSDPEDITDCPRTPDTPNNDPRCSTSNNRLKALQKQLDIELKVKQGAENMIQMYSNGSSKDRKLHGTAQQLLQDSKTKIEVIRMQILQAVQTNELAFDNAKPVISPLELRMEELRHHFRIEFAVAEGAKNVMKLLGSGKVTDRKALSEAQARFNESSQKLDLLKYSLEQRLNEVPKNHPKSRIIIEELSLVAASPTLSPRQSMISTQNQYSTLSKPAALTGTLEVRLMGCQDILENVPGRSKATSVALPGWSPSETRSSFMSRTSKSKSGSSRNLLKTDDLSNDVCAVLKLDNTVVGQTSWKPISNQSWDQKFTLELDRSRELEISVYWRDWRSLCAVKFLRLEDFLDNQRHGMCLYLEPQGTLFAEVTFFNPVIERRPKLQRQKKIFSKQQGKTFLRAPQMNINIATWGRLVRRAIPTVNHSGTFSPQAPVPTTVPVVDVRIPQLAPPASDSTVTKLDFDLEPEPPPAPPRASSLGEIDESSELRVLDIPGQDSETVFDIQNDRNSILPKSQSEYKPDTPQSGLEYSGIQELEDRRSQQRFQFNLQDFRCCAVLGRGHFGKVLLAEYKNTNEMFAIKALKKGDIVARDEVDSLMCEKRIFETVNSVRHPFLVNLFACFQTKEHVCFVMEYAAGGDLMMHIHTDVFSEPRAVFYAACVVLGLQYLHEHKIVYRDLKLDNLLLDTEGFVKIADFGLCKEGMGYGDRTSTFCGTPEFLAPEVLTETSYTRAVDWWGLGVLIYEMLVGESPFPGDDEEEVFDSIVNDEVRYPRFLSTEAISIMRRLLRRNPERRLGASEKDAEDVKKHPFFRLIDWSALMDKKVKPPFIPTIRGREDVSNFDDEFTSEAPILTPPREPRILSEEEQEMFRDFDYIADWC

Turning to `O=C(O)c1ccc2c3c1cccc3c(=O)n1c3ccccc3nc21`, the residual activity in experiment [1] was 95%; in experiment [2], 97%; in experiment [3], 98%; in [4], 83%; in experiment [5], 81%; in experiment [6] it was 62%. Besides, the residual activity was 96% in experiment [7]; 86% in experiment [8]; 95% in experiment [9]; 90% in experiment [10]; 95% in experiment [11]; 72% in [12]. Besides, the residual activity in experiment [13] was determined as 58%; in experiment [14] it was 23%; in experiment [15], 14%; in experiment [16], 0%; in [17] it was 15%; in experiment [18], 1%. Besides, the residual activity in experiment [19] is 92%; in experiment [20], 94%.

As to `C[C@@H](N)[C@H]1CC[C@H](C(=O)Nc2ccncc2)CC1`, the residual activity is 77% in experiment [1]; 31% in experiment [2]; 73% in [3]; 30% in [4]; 112% in [5]; 102% in [6]. For the same compound, the residual activity in [7] amounted to 16%; in [8] it was 4%; in experiment [9] it was 98%; in experiment [10] it was 97%; in experiment [11], 101%; in [12], 93%. Further, the residual activity was 126% in experiment [13]; 115% in experiment [14]; 118% in experiment [15]; 121% in experiment [16]; 98% in experiment [17]; 99% in experiment [18]. Further, the residual activity in experiment [19] was 107%; in experiment [20], 105%.

As to `CC[n+]1c(/C=C/N(C)c2ccccc2)n(-c2ccccc2)c2ccc(-c3nc4ccccc4s3)cc21`, the residual activity in experiment [1] amounted to 105%; in [2], 80%; in [3] it was 87%; in [4], 60%; in [5] it was 104%; in [6], 133%. The residual activity in experiment [7] turned out to be 94%; in experiment [8] it was 77%; in experiment [9], 108%; in [10], 123%; in experiment [11] it was 93%; in experiment [12], 63%. The residual activity was determined as 94% in experiment [13]; 85% in experiment [14]; 101% in experiment [15]; 136% in experiment [16]; 105% in experiment [17]; 107% in experiment [18]. Further, the residual activity in [19] stood at 123%; in experiment [20], 90%.

Regarding `CC(C)n1cnc2/c(=N/c3cccc(Cl)c3)nc(NCCO)[nH]c21`, the residual activity in [1] came out at 92%; in [2] it was 106%; in experiment [3] it was 94%; in experiment [4], 72%; in [5] it was 105%; in experiment [6], 88%. The residual activity is 86% in [7]; 62% in experiment [8]; 75% in experiment [9]; 29% in experiment [10]; 52% in experiment [11]; 33% in experiment [12]. Further, the residual activity stood at 115% in experiment [13]; 66% in experiment [14]; 137% in experiment [15]; 93% in [16]; 84% in [17]; 71% in experiment [18]. In addition, the figures for the residual activity in experiment [19] and in [20] were 30% and 6%, respectively.

Regarding `O=c1c2ccccc2[nH]c(=S)n1CCN1CCC(=C(c2ccc(F)cc2)c2ccc(F)cc2)CC1`, the residual activity was found to be 107% in [1]; 103% in [2]; 86% in experiment [3]; 87% in [4]; 94% in [5]; 74% in experiment [6]. Also, the residual activity was found to be 114% in [7]; 109% in experiment [8]; 101% in experiment [9]; 89% in experiment [10]; 103% in [11]; 105% in experiment [12]. Besides, the residual activity in experiment [13] is 89%; in experiment [14], 105%; in [15], 75%; in experiment [16], 133%; in experiment [17], 98%; in experiment [18], 99%. Further, the residual activity was 104% in experiment [19] and 68% in experiment [20].

Regarding `Cc1ccc(NC2=CC(=O)c3sc(C)nc3C2=O)cc1`, the residual activity in experiment [1] was found to be 91%; in experiment [2], 95%; in experiment [3], 105%; in [4] it was 88%; in experiment [5], 110%; in experiment [6], 114%. Further, the residual activity in experiment [7] is 93%; in experiment [8] it was 89%; in experiment [9], 87%; in [10], 90%; in experiment [11], 114%; in experiment [12] it was 92%. In addition, the residual activity in [13] came to 94%; in experiment [14], 85%; in experiment [15] it was 99%; in [16] it was 111%; in experiment [17], 91%; in experiment [18] it was 92%. Also, the residual activity in [19] worked out at 87%; in [20], 89%.

For the compound `CC(C)n1cnc2c(NCc3ccccc3)nc(NCCCO)nc21`, the residual activity in experiment [1] is 89%; in experiment [2], 101%; in experiment [3] it was 95%; in experiment [4], 83%; in experiment [5], 115%; in [6], 115%. In addition, the residual activity is 110% in [7]; 99% in experiment [8]; 88% in [9]; 80% in experiment [10]; 96% in experiment [11]; 75% in [12]. In addition, the residual activity in experiment [13] amounted to 107%; in experiment [14], 75%; in experiment [15] it was 134%; in experiment [16], 87%; in experiment [17] it was 93%; in experiment [18], 96%. In addition, the residual activity in [19] was 89%; in experiment [20], 52%.

The record behind these values is ChEMBL document CHEMBL2218924, “A broad activity screen in support of a chemogenomic map for kinase signalling research and drug discovery” (Biochem J, 2013).
